MITF primary: inhibitors of human MITF | O75030 | AlphaScreen MITF homodimerization, bead proximity signal | actives 0.91% (n = 650,000) | inhibition, % at 2.6 µM | AID 1259374; in the data active = inhibition above about 50%;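 also: 0% = vehicle wells with protein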
TEAD-YAP inh: TEAD-YAP interaction inhibition. HEK-TIYL cells, TEAD-Gal4/YAP UAS-luciferase luminescence. inhibition, % at 9.12 µM. actives 1.4% (n = 640,000); in the data active = inhibition above about 32%;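 also: 0% = median of test compound wells and 100% = reference inhibitor wells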
GPR151 ag: activators of human GPR151. Q8TDV0. actives 1% (n = 650,000). AID 1508602. activation, % at 11.2 µM. PathHunter beta-arrestin GPR151 cells, luminescence; in the data active = activation above about 4.9%;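 also: 0% = median of compound wells and 100% = cells with positive control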
FBW7 act: activators of human E3 ligase FBW7; Q969H0; AlphaScreen FBW7–phospho-cyclin E peptide binding, activator screen; normalized activity (activation), % at 26.1 µM; actives 0.13% (n = 650,000); in the data active = normalized activity above about 1.9%;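 also: purified mutant Fbw7 with reduced substrate affinity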
Starred values were filed as active, the others as inactive. In the library only some 3.5% were active in any assay of this set; here they are far more common.

SMILES | MITF primary | TEAD-YAP inh | GPR151 ag | FBW7 act
NCCCNC(=O)c1nonc1N | 20 | 8 | -1 | 0
Cc1cc(=O)n(C)c(=O)n1CCCCBr | -3 | 2 | 1 | 0
Cn1ccc(C(=O)NCC2Cc3cc(-c4cnccn4)cc(Cl)c3O2)n1 (centres undefined) | 18 | -1 | 1 | 0
CCOC(=O)C1=C(C)N=c2s/c(=C\c3cc(Cl)c(OCC(=O)O)c(Cl)c3)c(=O)n2C1c1cc(OC)ccc1OC (centres undefined) | -6 | 11 | -1 | 0
O=C(CSc1nc2ccccc2[nH]1)Nc1ccccn1 | 7 | 13 | 0 | 0
Oc1ccc(CCNc2cc(Nc3ncccn3)ncn2)cc1 | -13 | 42* | 0 | 1
COc1ccc(C2=NN(C(=O)c3cc(OC)c(OC)c(OC)c3)C(c3cccc([N+](=O)[O-])c3)C2)cc1OC (centres undefined) | -1 | 37* | 0 | 0
O=C(NCc1ccc(F)cc1)c1cnn2c(C(F)(F)F)cc(-c3ccccc3)nc12 | 5 | -7 | 0 | 0
COc1ccc(N=CC2=C(O)c3ccccc3C2=O)c(OC)c1 | 3 | 69* | 1 | 0
COc1ccc(CCNc2nc(-c3ccccc3)ncc2C)cc1 | -4 | 42* | -2 | 0
CCc1ccc(C2=CC(c3ccc(OC)c(OC)c3)n3ncnc3N2)cc1 (centres undefined) | -2 | 33* | 5 | 0
Cn1cccc(C(=O)Nc2ccc(CN3CCN(c4ccccn4)CC3)cc2)c1=O | 7 | 46* | -9 | 0
CN1C(=O)/C(=C2\SC(=Nc3ccc(Br)cc3)NC2=O)c2ccccc21 | 8 | -5 | -1 | 0
O=C(CCNC(=O)Oc1ccccc1)NC1CCCCC1 | 7 | 6 | -1 | 1.9*
CC(Nc1ncnc2ccccc12)c1ccccc1 (centres undefined) | 2 | 56* | 1 | 0
CC(C)c1nc2c(-c3cn[nH]c3)cccc2c(=O)[nH]1 | 13 | 32* | -1 | 0
c1ccc2cc(-c3cnn4c(NC5CCCNC5)ccnc34)ccc2c1 (centres undefined) | 0 | 65* | 0 | 0
COc1cc(/C=N/N2CCN(Cc3ccc(C)cc3C)CC2)cc(OC)c1O | 4 | -1 | 0 | 0
CN1/C(=C/c2cccc[n+]2C)Sc2ccccc21 | 0 | 70* | 0 | 0
CCOc1ccc(C2Oc3c(cccc3OC)C=C2[N+](=O)[O-])cc1OCC (centres undefined) | 11 | 21 | -1 | 0
Cc1ccc2oc(Cc3ccccc3)nc2c1 | 20 | 47* | -2 | 0
Cc1ccc(N/C(=N/S(=O)(=O)c2cccs2)c2ccccc2)cc1F | -7 | 40* | 1 | 0
COC(=O)C(=O)Nc1nc2ccc(C(=O)c3ccccc3C(=O)OC(C)C)cc2[nH]1 | -14 | 52* | 2 | 0
O=C(Oc1ccc(/C=C/c2ccncc2)cc1)c1ccncc1 | -4 | 48* | -7 | 0
CC(C)N1CCc2c(sc(NC(=O)C(C)(C)C)c2C(N)=O)C1 | 13 | 74* | 0 | 1
SMILES | MITF primary | TEAD-YAP inh | GPR151 ag | FBW7 act
Fc1ccc(-c2cnn3c(NCCc4cccnc4)ccnc23)cc1Cl | -11 | -62 | 1 | 0
c1ccc(COc2ccc(CN3CCOCC3)cc2)cc1 | -14 | 71* | -4 | 0
Cc1cccc(C)c1-n1c(=S)sc2c(=O)n(-c3ccccc3)c(SCc3ccccc3F)nc21 | 18 | 46* | 2 | 0
Oc1ccccc1/C=N/Nc1ccc(Cl)nn1 | 51* | 72* | 0 | 0
Oc1c(C(Nc2ccccn2)c2cccnc2)cc(Cl)c2cccnc12 (centres undefined) | 85* | 58* | 0 | 0
Clc1ccc(CN2CCN(CC3CC4C=CC3C4)CC2)cc1 (centres undefined) | 26 | -5 | -1 | 0
Fc1ccccc1Nc1nnc(SCC2CCCCO2)s1 (centres undefined) | -1 | 73* | -10 | 0
COc1ccc(-c2csc(NC(=O)c3ccc(S(=O)(=O)N4CC(C)OC(C)C4)cc3)n2)c(OC)c1 (centres undefined) | -1 | 32* | 0 | 0
O=C(/C=C/c1ccc(O)c(O)c1)OC(Cc1ccc(O)c(O)c1)C(=O)O (centres undefined) | 88* | 2 | 1 | 0
COc1cc(OC)cc(C(=O)N2CCN(Cc3cccc(Oc4ccccc4)c3)CC2)c1 | 37 | -3 | 2 | 0
CCOc1ccccc1CNC(=O)C1CCN(C(=O)N2CCOc3ccc(C)cc32)CC1 | 12 | 11 | 0 | 1
CCCn1c(N2CCN(CC(=O)Nc3ccc(C(C)=O)cc3)CC2)nc2ccccc21 | 3 | 3 | 0 | 0
COc1ccc2[nH]c(C)cc(=S)c2c1 | 7 | 42* | 1 | 0
Cc1cccc2cc(CN(Cc3cccnc3)C(=O)Nc3ccccc3)c3nnnn3c12 | -10 | -2 | 0 | 0
O=C(Nc1ccc(Oc2ccccc2)cc1)c1ccc(F)c(S(=O)(=O)N2CCN(C3CCCCC3)CC2)c1 | -2 | 42* | 2 | 0
CCC(=O)N1CCc2nc3ccccn3c(=O)c2C1 | -5 | -5 | -1 | 0
O=C(O)c1ccc2c(c1)C(=O)N(c1ccc(NC(=O)c3ccc(N4C(=O)c5ccc(C(=O)O)cc5C4=O)cc3)cc1)C2=O | 6 | 4 | 2 | -1
CC(C)(C)c1ccc(C2CC(=O)C=C(O)C2)cc1 (centres undefined) | 18 | 54* | 1 | 1
COc1cc(Nc2nc(Nc3ccccc3)c3ncn(-c4ccccc4)c3n2)cc(OC)c1OC | 7 | -35 | 2 | 0
C=CCc1cc(OC)ccc1OCCCNCCN | 8 | 0 | 0 | 0
O=C(c1cc(-c2ccc(Cl)cc2)on1)N1CCCCCC1 | 12 | -41 | 1 | 0
COc1ccc(-c2cn(S(=O)(=O)c3ccc(F)c(C)c3)nc2N)cc1 | 2 | 7 | 0 | 0
Nc1nonc1-n1nnc(C(=O)N/N=C/c2ccccc2)c1-c1ccccc1 | -6 | -2 | 1 | 0
COC(=O)c1ccc(/C=N/NC(=O)c2ccoc2C)cc1 | -7 | 35* | -9 | 0
COc1ccc(N/N=C(\Cl)C(C)=O)cc1 | 20 | 4 | 1 | 1.9*
SMILES | MITF primary | TEAD-YAP inh | GPR151 ag | FBW7 act
CCOC(=O)c1c(NC(=O)C2C3C=CC(C3)C2C(=O)O)sc2c1CC(C)CC2 (centres undefined) | -4 | 37* | 0 | 0
O=C(Nc1ccc(F)c([N+](=O)[O-])c1)c1ccc(-c2cccc(Cl)c2)o1 | 19 | 20 | -1 | 0
Clc1ccc(-n2ncc3c(N4CCCC4)ncnc32)cc1 | -3 | 35* | 3 | 0
Cc1cc(C(=O)COC(=O)c2n[nH]c3ccccc23)c(C)n1Cc1cccs1 | -14 | 74* | 1 | 0
CCCOC(=O)C1=C(C)NC2=C(C(=O)CC(C)(C)C2)C1c1ccco1 (centres undefined) | -5 | 8 | 4 | 0
CCC(=O)Oc1ccc(-c2nc(-c3ccc(OC)cc3)no2)cc1 | 1 | 44* | -7 | 0
CCc1ccc(-n2c(=S)sc3c(=O)n(-c4ccc(F)cc4)c(SCC(=O)N(CC)c4cccc(C)c4)nc32)cc1 | -4 | 19 | 0 | 0

Assay outcomes (PubChem)
